Assay [1] concerns MKL-1. The experiment in a line: qHTS assay to identify novel small-molecules to repurpose for Merkel cell carcinoma treatment (AID 1296009). Also: nearly all actives have a fitted effect of over 60% in size. Also: potency is read from the fitted curve at half-maximal effect. Particulars: MCC and control cell lines, CellTiter-Glo viability, 72 h; series mostly up to 46 µM. The essentials: (§1)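 Cell viability, measured as CellTiter-Glo luminescence, was normalized between DMSO and no-cell wells. The cells had been exposed to 8- or 11-point compound dilutions for 72 hr at 37 degree celsius.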
Background: qHTS replaces the single test concentration by a dilution series.

The test system of assay [2] is MKL-2. The description is as above. Particulars: MCC and control cell lines, CellTiter-Glo viability, 72 h; series mostly up to 46 µM. The method, boiled down: as §1
Assay [3] relates to NIH3T3. Described as above. Particulars: MCC and control cell lines, CellTiter-Glo viability, 72 h; series mostly up to 44.8 µM. The essentials:
as §1

Assay [4] has as its system UISO. Described as above. Particulars: MCC and control cell lines, CellTiter-Glo viability, 72 h; series mostly up to 46 µM. The method, boiled down:
as §1

Assay [5] relates to WaGa. The assay is described as above. Particulars: MCC and control cell lines, CellTiter-Glo viability, 72 h; series mostly up to 46 µM. The method, boiled down: as §1
In general terms: ATP-based viability assays read luminescence as a measure of living cells.

Assay [6] deals with C33A. In words: Primary qHTS to identify gynecologic anti-cancer compounds using libraries of approved drugs and bioactive compounds (AID 1345084). Also: nearly all actives have a fitted effect of over 55% in size. Particulars: Gynecologic cancer cell panel viability, ATPlite luminescence, 48 h; series mostly up to 57.5 µM. The essentials:
(§2)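 Cells, 1,000 per well, were allowed to settle for 16 h at 37 C before compound addition. Five concentrations were tested for 48 h, and viability was read by ATPlite luminescence after 15 min at room temperature.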

The subject of assay [7] is CAOV3. The description is as above. Particulars: Gynecologic cancer cell panel viability, ATPlite luminescence, 48 h; series mostly up to 57.5 µM. The essentials: as §2
In assay [8] the test system is CASKI. The description is as above. Particulars: Gynecologic cancer cell panel viability, ATPlite luminescence, 48 h; series mostly up to 57.5 µM. The method, boiled down:
as §2

For assay [9], the system named is Es-2. The description is as above. Particulars: Gynecologic cancer cell panel viability, ATPlite luminescence, 48 h; series mostly up to 57.5 µM. The method, boiled down: as §2
Assay [10] relates to HeLa. The assay is described as above. Particulars: Gynecologic cancer cell panel viability, ATPlite luminescence, 48 h; series mostly up to 57.5 µM. The method, boiled down: as §2
In assay [11] the test system is Hek293T. The assay is described as above. Particulars: Gynecologic cancer cell panel viability, ATPlite luminescence, 48 h, control line for the selectivity index; series mostly up to 57.5 µM. The method, boiled down:
as §2

Assay [12] has as its system JEG-3. Described as above. Particulars: Gynecologic cancer cell panel viability, ATPlite luminescence, 48 h; series mostly up to 57.5 µM. The method, boiled down: as §2
Assay [13] has as its system OV90. The assay is described as above. Particulars: Gynecologic cancer cell panel viability, ATPlite luminescence, 48 h; series mostly up to 57.5 µM. The method, boiled down:
as §2

The subject of assay [14] is PA-1. Described as above. Particulars: Gynecologic cancer cell panel viability, ATPlite luminescence, 48 h; series mostly up to 57.5 µM. The method, boiled down:
as §2

In assay [15] the test system is Tov-21-G. The description is as above. Particulars: Gynecologic cancer cell panel viability, ATPlite luminescence, 48 h; series mostly up to 57.5 µM. The essentials:
as §2

Assay [16] relates to Tov112D. The assay is described as above. Particulars: Gynecologic cancer cell panel viability, ATPlite luminescence, 48 h; series mostly up to 57.5 µM. The essentials:
as §2

Assay [17] concerns SKOV3. The assay is described as above. Particulars: Gynecologic cancer cell panel viability, ATPlite luminescence, 48 h; series mostly up to 57.5 µM. The essentials: as §2

Molecules are shown by their SMILES. Inconclusive results are not listed. A number with no mark means an inactive call. Activity calls are given as the source filed them. Calls follow the shape of the dose curve; as a rule, active = well fitted curve in the direction sought with a large enough effect; inconclusive = small, poorly fitted or top-dose-only effect, or another doubt; inactive = no such curve, though single readings can be large; an effect the other way counts as inactive or inconclusive.

This is an account of results in PubChem BioAssay (NCATS).

Regarding `COc1nc(C)cnc1NS(=O)(=O)c1cccnc1-c1ccc(-c2nnco2)cc1`, the Potency result in [1], in [2], in assay [3], in assay [4], in assay [5] and in assay [6] was “inactive” each time. Moreover, the Potency entry in assay [7], in assay [8], in assay [9], in assay [10], in assay [11] and in [12] was “inactive” in each case. Further, the Potency result in [13], in assay [14], in assay [15] and in [16] was “inactive” in each case.
`CCOC(=O)N1c2ccc(C(F)(F)F)cc2[C@@H](N(Cc2cc(C(F)(F)F)cc(C(F)(F)F)c2)C(=O)OC)C[C@H]1CC`: the Potency result in assay [1], in [2], in assay [3], in [4] and in assay [5] was “inactive” throughout.
As to `Cc1ccc(C2=Nc3ccc(Cl)cc3OC2)cc1`, the Potency in assay [1] was 14.8 µM (active).
`c1ccc(CNc2nc(N3CCOc4ccccc43)nc3c2CCCC3)cc1`: the Potency result in assay [1], in [2], in assay [3], in assay [4], in assay [5] and in assay [6] was “inactive” each time. The Potency entry in [7], in [8], in [9], in assay [10], in assay [11] and in assay [12] was “inactive” throughout. The Potency entry in assay [13], in [14], in [17], in assay [15] and in assay [16] was “inactive” each time.
For `COC(=O)N1CCN(Cc2cccc(NC(=O)Nc3ccc(C)nc3)c2F)CC1`, the Potency result in assay [1], in [2], in assay [3], in assay [4], in assay [5] and in assay [6] was “inactive” each time. The Potency result in assay [7], in [8], in assay [9], in [10], in assay [11] and in assay [12] was “inactive” in each case. Further, the Potency entry in [13], in assay [14], in assay [15] and in assay [16] was “inactive” each time.
With `C[C@H]1COC2=C1C(=O)C(=O)c1c2ccc2c1CCCC2(C)C`, the Potency result in [1], in assay [2], in [3], in assay [4] and in [5] was “inactive” each time.
Turning to `Cc1cc(OCCCS(C)(=O)=O)cc(C)c1-c1cccc(COc2ccc3c(c2)OC[C@H]3CC(=O)O)c1`, the Potency entry in [1] is “inactive”.
Turning to `Cc1nc2c([nH]1)CCN(C(=O)c1ccc(NC(=O)c3ccccc3-c3ccccc3)cc1)c1ccccc1-2`, the Potency entry in assay [1], in assay [2], in assay [3], in [4], in [5] and in [6] was “inactive” in each case. In addition, the Potency result in [7], in [8], in assay [9], in assay [10], in [11] and in [12] was “inactive” throughout. Also, the Potency result in assay [13], in assay [14], in assay [17], in assay [15] and in [16] was “inactive” throughout.
Consider `CCOC(=O)[C@H](CCc1ccccc1)N[C@@H](C)C(=O)N1CCCC1C(=O)O` (stereo partly drawn), for which the Potency result in [1], in assay [2], in [3], in assay [4] and in assay [5] was “inactive” each time.
For the compound `CC(C)Oc1cc(Nc2nc(N[C@@H](C)c3ccc(F)cn3)ncc2Cl)[nH]n1`, the Potency result in assay [1] and in [2] was “inactive” each time.
As to `CCN(CC)CCCCNc1nc2cc(Cl)c(Cl)cc2nc1-c1ccc(-c2cccs2)s1`, the Potency is 23.5 µM (active) in assay [1] and 14.8 µM (active) in assay [2].
Regarding `CCC(=C(CC)c1ccc(O)cc1)c1ccc(O)cc1`, in assay [1], the Potency entry is “inactive”.
For `CCC(c1ccc(O)cc1)C(CC)c1ccc(O)cc1` (stereo not drawn), the Potency entry in assay [1], in assay [2], in assay [3] and in assay [4] was “inactive” in each case.
As for `COc1cc(C=CC(=O)O)ccc1O`, the Potency entry in assay [1], in assay [2], in assay [3], in [4] and in assay [5] was “inactive” each time.
In the case of `CC(=O)N1CCN(c2ccc(OCc3nn(C)c(C)c3-c3cccc4c(CCCOc5cc(C)c(Cl)c(C)c5)c(C(=O)O)n(Cc5cccnc5)c34)cc2)CC1`, the Potency entry in assay [1], in assay [3] and in assay [4] was “inactive” throughout. Also, the figures for the Potency in [2] and in assay [5] were 14.8 µM (active) and 11.8 µM (active), respectively.
In the case of `C[C@H]1O[C@@H](n2cc(F)c(=O)[nH]c2=O)[C@H](O)[C@H]1O`, the Potency result in assay [1] and in assay [2] was “inactive” in each case.
Take `Cc1ccccc1-n1c(Cn2nc(-c3cccc(O)c3)c3c(N)ncnc32)nc2cccc(C)c2c1=O`: the Potency in assay [1] is 1.05 µM (active); in assay [2], 10.5 µM (active); in assay [4], 10.5 µM (active); in assay [5], 0.118 µM (active). For the same compound, the Potency result in [3], in assay [6], in assay [7], in assay [8], in [9] and in [10] was “inactive” in each case. Further, the Potency result in [11], in assay [12], in [13], in assay [14], in assay [17] and in assay [15] was “inactive” each time. Also, in assay [16], the Potency result is “inactive”.
Regarding `CCC[C@@H](NC(=O)[C@@H]1[C@H]2CCC[C@@H]2CN1C(=O)[C@@H](NC(=O)[C@@H](NC(=O)c1cnccn1)C1CCCCC1)C(C)(C)C)C(=O)C(=O)NC1CC1`, the Potency result in [1], in assay [2], in assay [3], in [4] and in assay [5] was “inactive” in each case.
Consider `Cc1cc2nc3c(=O)[nH]c(=O)nc-3n(CC(O)C(O)C(O)CO)c2cc1C` (stereo not drawn), for which the Potency result in [1], in assay [2], in [3], in [4] and in assay [5] was “inactive” each time.
For `OC[C@H]1O[C@@H](Oc2ccc(O)cc2)[C@H](O)[C@@H](O)[C@H]1O`, the Potency result in [1], in [2], in [3], in assay [4] and in [5] was “inactive” in each case.
As to `CC[C@]1(O)C[C@H]2CN(CCC3=c4ccccc4=N[C]3[C@@](C(=O)OC)(c3cc4c(cc3OC)N(C)[C@H]3[C@@](O)(C(N)=O)[C@H](O)[C@]5(CC)C=CCN6CC[C@]43[C@@H]65)C2)C1`, the results for the Potency in assay [1] and in assay [2] were 0.0037 µM (active) and 0.0469 µM (active), respectively.
In the case of `OC1CCC(Nc2ncc3nc(Nc4c(F)cc(F)cc4F)n([C@@H]4CCOC4)c3n2)CC1` (stereo partly drawn), the Potency entry in assay [1], in assay [2], in assay [3], in assay [4] and in assay [5] was “inactive” throughout.
